Records with an inconclusive call do not appear. Activity calls are given as the source filed them. Calls come from the whole dose curve; as a rule, active = well fitted curve in the direction sought with a large enough effect in the repeat runs; inconclusive = weak or mixed curves; inactive = no such curve, though single readings can be large; an effect the other way counts as inactive or inconclusive. Where a SMILES comes first, the peptide text is derived from it.
How the values were obtained:
[1] = qHTS RealTime-Glo MT Cell Viability Assay in HepG2 cells - 24 hour (AID 1224867); note: nearly all actives have a fitted effect of over 50% in size
Procedure, shortened: (§1)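 Cells + NanoLuc/prosubstrate dispensed (600 cells/well) → 5 h at 37 C/5% CO2 → compounds in DMSO transferred → 40 h incubation at 37 C, luminescence read at 0, 8, 16, 24, 32, 40 h.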

[2] = qHTS RealTime-Glo MT Cell Viability Assay in HEK293 cells - 32 hour (AID 1224868); note: top concentration of the series differs between compounds; nearly all actives have a fitted effect of over 50% in size
Procedure, shortened: (§2)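 Tox21 10K qHTS, HEK293, 600 cells/well, RealTime-Glo reagent co-dispensed with cells; 5 h preincubation, compound by pintool, 37 C, luminescence at 0–40 h.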

[3] = A CellTox Green Cytotoxicity Assay to monitor cytotoxicity in HEK293 cells - 0 hour (AID 1224869); note: nearly all actives have a fitted effect of over 50% in size
Procedure, shortened: (§3)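 Tox21 screen in HEK293: membrane-impermeant cyanine dye fluoresces on binding dead-cell DNA; compound pinned 5 h post-seeding, plates held at 37 C, signal read repeatedly through 40 h.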

[4] = qHTS RealTime-Glo MT Cell Viability Assay in HepG2 cells - 40 hour (AID 1224870); note: nearly all actives have a fitted effect of over 50% in size
Procedure, shortened: (§4)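 HepG2 cells (600/well) mixed with RealTime-Glo MT reagent, settled 5 h at 37 C/5% CO2 before compound addition. Nonlytic NanoLuc luminescence from viable-cell prosubstrate reduction read repeatedly during 40 h treatment at 37 C.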

[5] = A CellTox Green Cytotoxicity Assay to monitor cytotoxicity in HEK293 cells - 40 hour (AID 1224871); note: nearly all actives have a fitted effect of over 45% in size
Procedure, shortened: as §3

[6] = qHTS RealTime-Glo MT Cell Viability Assay in HEK293 cells - 16 hour (AID 1224872)
Procedure, shortened: as §2

[7] = qHTS RealTime-Glo MT Cell Viability Assay in HepG2 cells - 8 hour (AID 1224873); note: nearly all actives have a fitted effect of over 55% in size
Procedure, shortened: as §4

[8] = qHTS RealTime-Glo MT Cell Viability Assay in HEK293 cells - 40 hour (AID 1224874); conditions: RealTime-Glo luminescence; max response: active compounds read low; note: nearly all actives have a fitted effect of over 50% in size
Procedure, shortened: (§5)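 HEK293 + NanoLuc + prosubstrate, 600 cells/well; 5 h, 37 C/5% CO2; compound 23 nL in DMSO by pintool; 37 C; luminescence read at 0, 8, 16, 24, 32 and 40 h time points.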

[9] = A CellTox Green Cytotoxicity Assay to monitor cytotoxicity in HEK293 cells - 24 hour (AID 1224875); note: series mostly up to about 77 µM; nearly all actives have a fitted effect of over 45% in size
Procedure, shortened: as §3

[10] = A CellTox Green Cytotoxicity Assay to monitor cytotoxicity in HepG2 cells - 16 hour (AID 1224876); note: nearly all actives have a fitted effect of over 45% in size
Procedure, shortened: (§6)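 Measurements at 0, 8, 16, 24, 32 and 40 h of treatment captured CellTox Green fluorescence in HepG2 cells that had been co-plated with reagent and preincubated 5 h at 37 C/5% CO2.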

[11] = qHTS RealTime-Glo MT Cell Viability Assay in HepG2 cells - 32 hour (AID 1224877); note: nearly all actives have a fitted effect of over 55% in size
Procedure, shortened: as §1

[12] = A CellTox Green Cytotoxicity Assay to monitor cytotoxicity in HepG2 cells - 24 hour (AID 1224878); note: nearly all actives have a fitted effect of over 45% in size
Procedure, shortened: as §6

[13] = A CellTox Green Cytotoxicity Assay to monitor cytotoxicity in HepG2 cells - 40 hour (AID 1224879); note: nearly all actives have a fitted effect of over 40% in size
Procedure, shortened: as §6

[14] = qHTS RealTime-Glo MT Cell Viability Assay in HEK293 cells - 0 hour (AID 1224880); note: nearly all actives have a fitted effect of over 45% in size; note: potency is the fitted concentration of half-maximal effect
Procedure, shortened: as §5

[15] = A CellTox Green Cytotoxicity Assay to monitor cytotoxicity in HEK293 cells - 32 hour (AID 1224881); note: nearly all actives have a fitted effect of over 40% in size
Procedure, shortened: as §3

[16] = A CellTox Green Cytotoxicity Assay to monitor cytotoxicity in HepG2 cells - 0 hour (AID 1224882); note: nearly all actives have a fitted effect of over 35% in size
Procedure, shortened: as §6

[17] = A CellTox Green Cytotoxicity Assay to monitor cytotoxicity in HepG2 cells - 32 hour (AID 1224883); note: nearly all actives have a fitted effect of over 50% in size
Procedure, shortened: as §6

[18] = A CellTox Green Cytotoxicity Assay to monitor cytotoxicity in HEK293 cells - 8 hour (AID 1224884); note: nearly all actives have a fitted effect of over 35% in size
Procedure, shortened: as §3

[19] = qHTS RealTime-Glo MT Cell Viability Assay in HepG2 cells - 16 hour (AID 1224885); note: nearly all actives have a fitted effect of over 50% in size
Procedure, shortened: as §1

[20] = qHTS RealTime-Glo MT Cell Viability Assay in HEK293 cells - 24 hour (AID 1224886)
Procedure, shortened: as §2
% is set by controls: 0 for no effect and ±100 for the full control effect.

Cc1ncc([N+](=O)[O-])n1CC(C)O (stereo not given)
inactive: outcome [1] | Potency [2] | Potency [3] | outcome [4] | Potency [5] | Potency [6] | outcome [7] | max response [8] -2.46% | Potency [9] | Potency [10] | outcome [11] | Potency [12] | Potency [13] | Potency [14] | Potency [15] | Potency [16] | Potency [17] | Potency [18] | outcome [19] | Potency [20]

CCN1CCCC1CN (stereo not given)
inactive: outcome [1] | Potency [2] | Potency [3] | outcome [4] | Potency [5] | Potency [6] | outcome [7] | max response [8] 9.62% | Potency [9] | Potency [10] | outcome [11] | Potency [12] | Potency [13] | Potency [14] | Potency [15] | Potency [16] | Potency [17] | Potency [18] | outcome [19] | Potency [20]

[O-][n+]1cccc(/C(Cl)=N/OC[C@@H](O)CN2CCCCC2)c1
inactive: outcome [1] | Potency [2] | Potency [3] | outcome [4] | Potency [5] | Potency [6] | outcome [7] | max response [8] 2.14% | Potency [9] | Potency [10] | outcome [11] | Potency [12] | Potency [13] | Potency [14] | Potency [15] | Potency [16] | Potency [17] | Potency [18] | outcome [19] | Potency [20]

C[C@]12CCC(=O)C=C1CC[C@H]1[C@@H]3CC[C@](O)(C(=O)CO)[C@@]3(C)C[C@H](O)[C@@]12F
inactive: outcome [1] | Potency [2] | Potency [3] | outcome [4] | Potency [5] | Potency [6] | outcome [7] | max response [8] -26.1% | Potency [9] | Potency [10] | outcome [11] | Potency [12] | Potency [13] | Potency [15] | Potency [16] | Potency [17] | Potency [18] | outcome [19] | Potency [20]
active: Potency [14] 9.52 µM

Fc1ccccc1
inactive: outcome [1] | Potency [2] | Potency [3] | outcome [4] | Potency [5] | Potency [6] | outcome [7] | max response [8] 13.3% | Potency [9] | Potency [10] | outcome [11] | Potency [12] | Potency [13] | Potency [14] | Potency [15] | Potency [16] | Potency [17] | Potency [18] | outcome [19] | Potency [20]

CC(=O)N[C@@H](CO)C(=O)N[C@@H](CC(=O)O)C(=O)N[C@@H](CCCCN)C(=O)N1CCC[C@H]1C(=O)O (Ac-SDKP-OH)
inactive: outcome [1] | Potency [2] | Potency [3] | outcome [4] | Potency [5] | Potency [6] | outcome [7] | max response [8] 3.58% | Potency [9] | Potency [10] | outcome [11] | Potency [12] | Potency [13] | Potency [14] | Potency [15] | Potency [16] | Potency [17] | Potency [18] | outcome [19] | Potency [20]
